IL-1B inflam inh – inhibitors of inflammasome signaling (IL-1 beta secretion); hit rate 4.7% among 360,000; THP-1 LPS/ATP IL-1B secretion, AlphaLISA, 16 h; stronger effect = lower value; activity change, % at 57.5 µM; in the data active = activity change below about -50%; inconclusive = mostly about -30% to -49%
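Secreted IL-1B measured by AlphaLISA bead assay after 16 h compound exposure of THP-1 cells; compounds (final up to 57.5 uM) added 1 h before LPS (250 ng/mL) and ATP (1.25 mM) stimulation; lower signal means less secretion.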
TDP1 cell noCPT – qHTS for Inhibitors of human tyrosyl-DNA phosphodiesterase 1 (TDP1): qHTS in cells in absence of CPT; Potency, µM (doses to about 46.2 µM), usual class: inhibitors; hit rate 15% among 420,000; DT40 Tdp1-/- hTDP1 cells, no CPT, ATP luminescence, 48 h; AID 686978, 2013; note: nearly all actives have a fitted effect of over 55% in size
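Camptothecin absent (DMSO only). Human TDP1-complemented DT40 knockout cells, 400 cells/well, 37 °C for minimum 48 hr; ATP measured via CellTiter-Glo, 30 min dark incubation, luminescence.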
Chronic BCR inh – chronic active BCR signaling inhibition; ABC-DLBCL IkBa-CBG/CBR reporter, luminescence ratio, 4 h; hit rate 0.05% among 340,000; Potency, µM (series often up to 46.1 µM), most hits filed as inhibitors; active = well fitted inhibition curve with a large enough effect in the signal ratio, with a control signal flat, not every such curve was filed as active; inconclusive = small, poorly fitted or top-dose-only effect, or effect the other way, or a change in a side signal; the % refers to the signal ratio
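Doxycycline induced both beetle luciferases in TMD8 lymphoma cells; IKK-driven degradation limits the IkappaBalpha-fused green signal, while red luminescence normalises for cell number and nonspecific effects. Compounds tested up to 46 uM, 4 hrs.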
SW480 rerep – inducers of DNA re-replication in SW480 colon cancer cells; AID 624297; hit rate 1.8% among 340,000; Potency, µM (highest dose often 46.1 µM), hits mostly activators; SW480 DNA re-replication, Hoechst DNA content imaging, 48 h; note: nearly all actives have a fitted effect of over 55% in size
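Image-based read-out: total Hoechst fluorescence of nuclei (405 nm excitation, 500-530 nm emission), with hits raising the fraction of high-intensity nuclei. SW480 colon cells incubated 48 hr with compounds at 37 C.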
TDP1 cell CPT – growth inhibition of DT40 Tdp1-/-;hTDP1 cells with camptothecin (screen for TDP1 inhibitors). chicken DT40 Tdp1-/-;hTDP1 cells + 20 nM CPT, ATP luminescence, 48 h. Potency, µM (top dose mostly 46.2 µM), hits mostly inhibitors. hit rate 12% among 420,000; note: nearly all actives have a fitted effect of over 55% in size
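Chicken DT40 Tdp1-/- cells stably complemented with human TDP1 were seeded at 400 cells/well in medium containing 20 nM camptothecin, exposed to pin-transferred compounds, and grown at 37 °C for at least 48 hr. Viability was read as ATP luminescence.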
MCF10A rerep – DNA re-replication induction in MCF 10a cells | MCF 10A DNA re-replication, Hoechst nuclear intensity, 48 h | Potency, µM (titrated, usually from 46.1 µM), hits mostly activators | hit rate 2.9% among 350,000; note: nearly all actives have a fitted effect of over 50% in size
Hits are given with their value; n = inactive; u = inconclusive; x = no result given; ! = not active in a repeat; [ ] = dose if it differs, or a comment. Rows were chosen to be rich in hits. Some 19% of all compounds tested hit in one or more screens of this group. Unless noted, calls come from the whole dose curve; as a rule, active = well fitted curve in the direction sought with a large enough effect; inconclusive = small, poorly fitted or top-dose-only effect, or another doubt; inactive = no such curve, though single readings can be large; an effect the other way counts as inactive or inconclusive.

SMILES	IL-1B inflam inh	TDP1 cell noCPT	Chronic BCR inh	SW480 rerep	TDP1 cell CPT	MCF10A rerep
CC(=O)c1ccc(N2C(=O)Nc3ccccc3S2(=O)=O)cc1	x	u	n	x	n	x
CN1c2ccccc2Sc2cc(N)ccc21	n	16µM	u	n	n	n
Cn1c(=O)c2[nH]c(N=NN3CCCCC3)nc2n(C)c1=O	n	n	x	n	u	n
COc1ccc(-c2ccc(-c3nc4ccc(C)cn4c3NC3CCCCC3)cc2OC)cc1	-55!	13µM	n	u	10µM	u
OCCCNc1ncnc2c1[nH]c1ccccc12	n	n	n	n	n	n
CCC1CCCCN1CCCNC(=O)c1ccc2c(c1)c(C)c(C)n2CC (configuration not stated)	n	u	n	n	u	n
CCOCc1c(C(=O)N2CCN(CCOc3ccc(Cl)cc3)CC2)oc2ccccc12	u	14.6µM	n	n	u	n
O=C(NCc1ccc2c(c1)OCO2)C1CCN(c2nccc(C(F)(F)F)n2)CC1	n	n	n	u	n	n
Cc1cc2c(cc1NC(=O)c1ccccc1C)n(C)c(=O)c(=O)n2C	x	n	x	x	n	x
COc1ccc(CCN(C)CC(=O)Nc2ccc(F)c(Cl)c2)cc1OC	-58	u	n	n	n	n
CC1C(O)=C(c2nc3ccccc3[nH]2)C(=N)N1c1ccccc1 (configuration not stated)	n	21µM	n	u	u	n
Cc1ccc(OCC(=O)N(Cc2ccccc2)c2ccccn2)cc1	n	n	n	n	n	n[9.22 µM]
C/C(=N\NC(=S)NCc1ccccc1)c1ccc(Br)cc1	n	u	u	n	u	u
Cc1cccnc1CN1CCN(C(=O)c2cc(COc3ccc4ncccc4c3)on2)CC1	n	7.3µM	n	n	5.8µM	u
COc1ccc(CNC(=O)COc2cc3c(c4oc(=O)cc(C)c24)CCC(C)(C)O3)cc1	u	u	n	n	u	u
COc1ccc(OCC(=O)OCc2cc(=O)n3nc(C4CCCCC4)sc3n2)cc1	x	n	x	x	n	x
COC(=O)c1cc(C(=O)N2CCN(c3cccc(Cl)c3)CC2)cc([N+](=O)[O-])c1	n	0.92µM	u	0.73µM	0.65µM	u
Cc1cccc(-c2noc(CCCC(=O)NC3CCCCC3)n2)c1	n	u	u	n	u	n
Cc1cc(C)n(-c2ccc(C(=O)Nc3cccc([N+](=O)[O-])c3)cc2)n1	u	u	n	n	n	n
Cc1cc(C)n(-c2ccc(C(=O)Nc3ccc(S(=O)(=O)NCc4ccco4)cc3)cc2)n1	-54	18µM	u	n	18µM	n
CCC(=O)N1CCc2cc(CNC(=O)c3ccc(C#N)cc3)ccc21	x	n	n	x	u	x
O=C(/C=C/c1ccco1)NC(=S)Nc1cccc(-c2nc3ccccc3o2)c1	n	3.3µM	u	9.2µM	4.6µM	3.7µM
O=C(c1ccc(N2CCN(S(=O)(=O)c3ccccc3)CC2)c([N+](=O)[O-])c1)N1CCOCC1	n	20.6µM	n	n	u	n
O=C(c1ccco1)N1CCN(c2ncnc3scc(-c4cccs4)c23)CC1	n	13µM	n	n	18.4µM	n
Nn1c(Cc2cccc3ccccc23)nnc1SCn1nnc2ccccc2c1=O	n	n	n	n	n	n
SMILES	IL-1B inflam inh	TDP1 cell noCPT	Chronic BCR inh	SW480 rerep	TDP1 cell CPT	MCF10A rerep
CC(C)(C)c1ccc(NC(=O)COc2ccc(-n3ccnc3)cc2)cc1	n	16µM	u	n	15µM	n
COc1ccc(CNC(=O)c2cc3c(=O)oc4ccc(C)cc4c3s2)c(OC)c1	x	n	x	x	n	x
c1c[nH]c(CN2CCN(Cc3ncc[nH]3)CC2)n1	n	n	x	n	n	n
CC(C)c1ccc(NC(=O)CCS(=O)(=O)c2cccc3nonc23)cc1	n	23µM	n	n	16µM!	n
N#Cc1cccc(NC(=O)N2CC[C@@]3(CCCN(S(=O)(=O)c4ccccc4)C3)C2)c1	x	21µM	x	x	u	x
Cc1cc(C(=O)CN2C(=O)c3cccc(N)c3C2=O)c(C)n1Cc1cccs1	n	21µM	n	u	u	2.6µM
CC(C)N1CCc2c(sc(NC(=O)Cc3ccccc3)c2C(N)=O)C1	u	n	u	n	n	n
Cc1cc(NC(=O)Nc2ccccc2Cl)no1	n	n	n	n	n	n
COc1ccccc1N1CCN(C(=O)c2cccc(C(=O)N3CCN(c4ccccc4OC)CC3)c2)CC1	n	u	n	n[1.84 µM]	u	n
Cc1nc(N2CCC(C)CC2)c2c(C)c(C(=O)Nc3cccc(C(F)(F)F)c3)sc2n1	n	u	n	u	u	21µM
Cc1ccc(C(=O)CSc2nc(O)cc(=O)[nH]2)cc1C	n	n	n	n	n	n
CC(=C/c1ccccc1)/C=N/NC(=O)c1cnccn1	n	n	n	n	n	n
Cc1ccc(OCCn2nnc3sc4c(c3c2=O)CCC(C(C)(C)C)C4)cc1 (configuration not stated)	x	n	x	x	n	x
CCOc1cccc2cc(C(=O)NCc3ccc(OC)cc3)c(=N)oc12	n	u	n	n	26µM	n
O=C1NN(c2ccc(F)cc2)C(=O)/C1=C/c1cccs1	-51	n	n	n	n	n
CC(C)CC(N)c1csc(NC(=O)C(c2ccccc2)c2ccccc2)n1 (configuration not stated)	n	6.5µM	x	x	18µM	x
Cc1cccc(Nc2nc(-c3ccc(F)cc3)cs2)n1	n	u	u	n	11.6µM	n
O=[N+]([O-])c1ccc(COc2ccc(CN3CCCC3)cc2)cc1	n	18µM	x	n	16µM	u
CC(OC(=O)c1ccc(-n2cnnn2)cc1)C(=O)Nc1ccc(F)c(F)c1F (configuration not stated)	n	n	n	n	n	n
